The target of assay [1] is T1, Tyrosine-protein kinase receptor TYRO3 (Homo sapiens) (UniProt Q06418).
T1 sequence (whole entry): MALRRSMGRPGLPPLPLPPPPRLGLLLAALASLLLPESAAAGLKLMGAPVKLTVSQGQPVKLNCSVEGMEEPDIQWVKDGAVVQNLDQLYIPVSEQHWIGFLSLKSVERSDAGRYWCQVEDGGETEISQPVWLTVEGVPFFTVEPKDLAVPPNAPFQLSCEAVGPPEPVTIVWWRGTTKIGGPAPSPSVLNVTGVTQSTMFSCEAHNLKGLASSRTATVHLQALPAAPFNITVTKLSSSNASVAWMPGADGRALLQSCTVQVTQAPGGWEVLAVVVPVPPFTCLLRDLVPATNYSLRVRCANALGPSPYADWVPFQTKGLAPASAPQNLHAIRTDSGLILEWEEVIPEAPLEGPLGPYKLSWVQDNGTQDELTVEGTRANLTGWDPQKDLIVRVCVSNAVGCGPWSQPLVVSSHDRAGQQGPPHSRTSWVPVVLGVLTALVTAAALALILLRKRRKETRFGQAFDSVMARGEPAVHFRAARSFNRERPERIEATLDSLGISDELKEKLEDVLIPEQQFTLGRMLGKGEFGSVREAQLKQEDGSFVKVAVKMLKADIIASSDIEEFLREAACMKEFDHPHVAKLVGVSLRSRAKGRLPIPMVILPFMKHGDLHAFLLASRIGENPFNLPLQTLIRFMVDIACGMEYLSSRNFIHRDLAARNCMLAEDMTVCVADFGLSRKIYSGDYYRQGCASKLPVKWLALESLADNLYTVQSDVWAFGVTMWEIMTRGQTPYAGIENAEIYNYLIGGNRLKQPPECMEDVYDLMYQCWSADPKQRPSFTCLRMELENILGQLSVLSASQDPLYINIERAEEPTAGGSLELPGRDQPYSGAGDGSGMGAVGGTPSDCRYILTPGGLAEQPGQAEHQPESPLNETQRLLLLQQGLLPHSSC
The following applies: at 1 µM.

In assay [2] the target is Tyrosine-protein kinase Yes (Homo sapiens) (UniProt P07947). The following applies: at 0.1 µM.
Sequence of Tyrosine-protein kinase Yes (Homo sapiens) (P07947 2-543 limits assumed): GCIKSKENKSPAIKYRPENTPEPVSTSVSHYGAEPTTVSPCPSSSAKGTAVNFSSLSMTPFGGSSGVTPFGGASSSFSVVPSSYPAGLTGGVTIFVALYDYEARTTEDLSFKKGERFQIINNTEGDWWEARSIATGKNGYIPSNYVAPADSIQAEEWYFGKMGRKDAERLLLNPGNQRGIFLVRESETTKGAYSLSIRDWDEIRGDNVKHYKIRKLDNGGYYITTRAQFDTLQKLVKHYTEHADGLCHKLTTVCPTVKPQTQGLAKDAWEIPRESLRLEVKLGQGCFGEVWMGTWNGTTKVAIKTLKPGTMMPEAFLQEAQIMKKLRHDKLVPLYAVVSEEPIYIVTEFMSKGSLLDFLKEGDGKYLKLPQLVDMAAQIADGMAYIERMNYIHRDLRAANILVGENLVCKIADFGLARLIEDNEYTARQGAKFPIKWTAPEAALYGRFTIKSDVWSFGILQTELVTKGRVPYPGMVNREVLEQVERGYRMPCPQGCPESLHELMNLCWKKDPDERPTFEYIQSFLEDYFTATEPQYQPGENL
Assay [3] shares this target. To be noted: at 1 µM.
In assay [4] the target is T2, Tyrosine-protein kinase ZAP-70 (Homo sapiens) (UniProt P43403).
T2 sequence (whole entry): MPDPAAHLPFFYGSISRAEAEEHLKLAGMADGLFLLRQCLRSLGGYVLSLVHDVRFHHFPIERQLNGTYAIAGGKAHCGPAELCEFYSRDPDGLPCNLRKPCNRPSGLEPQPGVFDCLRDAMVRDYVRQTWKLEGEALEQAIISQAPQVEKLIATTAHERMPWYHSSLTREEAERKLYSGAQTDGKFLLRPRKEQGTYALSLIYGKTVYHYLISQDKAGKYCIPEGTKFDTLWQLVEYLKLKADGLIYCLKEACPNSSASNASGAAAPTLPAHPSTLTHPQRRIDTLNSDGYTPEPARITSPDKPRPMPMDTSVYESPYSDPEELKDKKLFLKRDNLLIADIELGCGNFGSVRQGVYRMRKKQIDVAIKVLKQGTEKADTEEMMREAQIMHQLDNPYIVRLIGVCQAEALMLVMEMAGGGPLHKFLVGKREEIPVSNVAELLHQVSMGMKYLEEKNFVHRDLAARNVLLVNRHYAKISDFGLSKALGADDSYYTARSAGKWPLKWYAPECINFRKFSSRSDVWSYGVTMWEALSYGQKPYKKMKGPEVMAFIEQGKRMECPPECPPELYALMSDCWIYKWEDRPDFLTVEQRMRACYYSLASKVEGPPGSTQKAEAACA
The following applies: at 0.1 µM.

Assay [5] addresses T2, Tyrosine-protein kinase ZAP-70 (Homo sapiens). The following applies: at 1 µM.
The target of assay [6] is Serine/threonine-protein kinase B-raf (Homo sapiens) (UniProt P15056). The following applies: at 0.1 µM.
Sequence of Serine/threonine-protein kinase B-raf (Homo sapiens) (P15056 whole entry): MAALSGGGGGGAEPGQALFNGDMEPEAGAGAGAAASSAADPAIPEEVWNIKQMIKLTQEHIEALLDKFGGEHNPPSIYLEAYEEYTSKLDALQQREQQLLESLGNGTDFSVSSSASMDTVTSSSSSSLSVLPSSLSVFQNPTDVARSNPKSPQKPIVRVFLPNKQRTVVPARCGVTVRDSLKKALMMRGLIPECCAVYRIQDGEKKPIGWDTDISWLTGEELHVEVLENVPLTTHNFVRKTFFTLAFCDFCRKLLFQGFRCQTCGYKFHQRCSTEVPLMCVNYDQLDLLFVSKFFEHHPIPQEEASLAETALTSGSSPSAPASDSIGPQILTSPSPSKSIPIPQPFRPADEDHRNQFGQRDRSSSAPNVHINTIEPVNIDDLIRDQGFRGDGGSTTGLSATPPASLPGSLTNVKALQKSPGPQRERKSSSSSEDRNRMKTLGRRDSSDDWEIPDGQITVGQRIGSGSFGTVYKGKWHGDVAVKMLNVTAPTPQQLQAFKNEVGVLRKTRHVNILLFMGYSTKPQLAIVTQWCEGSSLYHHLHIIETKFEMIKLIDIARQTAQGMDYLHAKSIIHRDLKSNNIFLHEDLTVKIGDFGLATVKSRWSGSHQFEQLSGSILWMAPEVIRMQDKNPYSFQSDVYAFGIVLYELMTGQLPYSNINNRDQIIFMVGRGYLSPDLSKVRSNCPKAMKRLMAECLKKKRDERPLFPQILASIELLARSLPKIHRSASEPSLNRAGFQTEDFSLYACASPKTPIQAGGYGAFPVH
The target is the same in assay [7]. To be noted: at 1 µM.
Assay [8] relates to Serine/threonine-protein kinase B-raf (Homo sapiens), P15056 [V600E]. The following applies: at 0.1 µM.
Sequence of Serine/threonine-protein kinase B-raf (Homo sapiens), P15056 [V600E] (P15056 whole entry V600E): as the sequence (P15056 whole entry) above, with V600E counted along it
Assay [9] has the same test system. The following applies: at 1 µM.
The target in assay [10] is RAF proto-oncogene serine/threonine-protein kinase (Homo sapiens) (UniProt P04049). The following applies: at 0.1 µM.
Sequence of RAF proto-oncogene serine/threonine-protein kinase (Homo sapiens) (P04049 whole entry): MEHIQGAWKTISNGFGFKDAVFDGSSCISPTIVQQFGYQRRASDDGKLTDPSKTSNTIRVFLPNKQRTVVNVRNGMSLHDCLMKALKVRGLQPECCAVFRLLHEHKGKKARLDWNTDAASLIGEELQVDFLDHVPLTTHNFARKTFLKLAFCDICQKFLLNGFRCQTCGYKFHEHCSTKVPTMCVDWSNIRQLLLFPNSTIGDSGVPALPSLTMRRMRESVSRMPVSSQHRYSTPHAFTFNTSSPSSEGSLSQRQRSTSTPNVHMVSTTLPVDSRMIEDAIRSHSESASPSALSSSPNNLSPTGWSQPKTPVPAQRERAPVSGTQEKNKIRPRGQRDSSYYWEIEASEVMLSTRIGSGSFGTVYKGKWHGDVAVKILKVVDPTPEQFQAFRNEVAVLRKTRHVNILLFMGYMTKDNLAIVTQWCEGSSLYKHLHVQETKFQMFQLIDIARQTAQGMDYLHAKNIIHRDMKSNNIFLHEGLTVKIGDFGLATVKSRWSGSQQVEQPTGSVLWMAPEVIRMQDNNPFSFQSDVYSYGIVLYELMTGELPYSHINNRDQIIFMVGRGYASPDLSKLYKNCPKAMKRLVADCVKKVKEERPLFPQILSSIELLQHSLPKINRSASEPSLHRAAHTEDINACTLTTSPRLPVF
Assay [11] shares this target. To be noted: at 1 µM.
Assay [12] has as its target T3, Interleukin-1 receptor-associated kinase 4 (Homo sapiens) (UniProt Q9NWZ3).
T3 sequence (whole entry): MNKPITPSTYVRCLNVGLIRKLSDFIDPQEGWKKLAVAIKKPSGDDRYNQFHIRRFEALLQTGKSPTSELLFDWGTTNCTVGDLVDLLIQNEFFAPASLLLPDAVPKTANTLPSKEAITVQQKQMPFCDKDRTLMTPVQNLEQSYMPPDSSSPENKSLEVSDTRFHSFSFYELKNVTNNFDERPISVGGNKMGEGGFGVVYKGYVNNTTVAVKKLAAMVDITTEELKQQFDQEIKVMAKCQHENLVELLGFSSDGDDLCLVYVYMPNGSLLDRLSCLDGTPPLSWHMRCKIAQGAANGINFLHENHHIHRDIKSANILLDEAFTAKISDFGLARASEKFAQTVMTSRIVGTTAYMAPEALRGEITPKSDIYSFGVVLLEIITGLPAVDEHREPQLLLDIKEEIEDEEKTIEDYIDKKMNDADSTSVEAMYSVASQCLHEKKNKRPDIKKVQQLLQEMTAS
To be noted: at 0.1 µM.

The target of assay [13] is T3, Interleukin-1 receptor-associated kinase 4 (Homo sapiens). The following applies: at 1 µM.
Assay [14] deals with Leucine-rich repeat serine/threonine-protein kinase 2 (Homo sapiens) (UniProt Q5S007). The following applies: at 0.1 µM.
Sequence of Leucine-rich repeat serine/threonine-protein kinase 2 (Homo sapiens) (Q5S007 whole entry): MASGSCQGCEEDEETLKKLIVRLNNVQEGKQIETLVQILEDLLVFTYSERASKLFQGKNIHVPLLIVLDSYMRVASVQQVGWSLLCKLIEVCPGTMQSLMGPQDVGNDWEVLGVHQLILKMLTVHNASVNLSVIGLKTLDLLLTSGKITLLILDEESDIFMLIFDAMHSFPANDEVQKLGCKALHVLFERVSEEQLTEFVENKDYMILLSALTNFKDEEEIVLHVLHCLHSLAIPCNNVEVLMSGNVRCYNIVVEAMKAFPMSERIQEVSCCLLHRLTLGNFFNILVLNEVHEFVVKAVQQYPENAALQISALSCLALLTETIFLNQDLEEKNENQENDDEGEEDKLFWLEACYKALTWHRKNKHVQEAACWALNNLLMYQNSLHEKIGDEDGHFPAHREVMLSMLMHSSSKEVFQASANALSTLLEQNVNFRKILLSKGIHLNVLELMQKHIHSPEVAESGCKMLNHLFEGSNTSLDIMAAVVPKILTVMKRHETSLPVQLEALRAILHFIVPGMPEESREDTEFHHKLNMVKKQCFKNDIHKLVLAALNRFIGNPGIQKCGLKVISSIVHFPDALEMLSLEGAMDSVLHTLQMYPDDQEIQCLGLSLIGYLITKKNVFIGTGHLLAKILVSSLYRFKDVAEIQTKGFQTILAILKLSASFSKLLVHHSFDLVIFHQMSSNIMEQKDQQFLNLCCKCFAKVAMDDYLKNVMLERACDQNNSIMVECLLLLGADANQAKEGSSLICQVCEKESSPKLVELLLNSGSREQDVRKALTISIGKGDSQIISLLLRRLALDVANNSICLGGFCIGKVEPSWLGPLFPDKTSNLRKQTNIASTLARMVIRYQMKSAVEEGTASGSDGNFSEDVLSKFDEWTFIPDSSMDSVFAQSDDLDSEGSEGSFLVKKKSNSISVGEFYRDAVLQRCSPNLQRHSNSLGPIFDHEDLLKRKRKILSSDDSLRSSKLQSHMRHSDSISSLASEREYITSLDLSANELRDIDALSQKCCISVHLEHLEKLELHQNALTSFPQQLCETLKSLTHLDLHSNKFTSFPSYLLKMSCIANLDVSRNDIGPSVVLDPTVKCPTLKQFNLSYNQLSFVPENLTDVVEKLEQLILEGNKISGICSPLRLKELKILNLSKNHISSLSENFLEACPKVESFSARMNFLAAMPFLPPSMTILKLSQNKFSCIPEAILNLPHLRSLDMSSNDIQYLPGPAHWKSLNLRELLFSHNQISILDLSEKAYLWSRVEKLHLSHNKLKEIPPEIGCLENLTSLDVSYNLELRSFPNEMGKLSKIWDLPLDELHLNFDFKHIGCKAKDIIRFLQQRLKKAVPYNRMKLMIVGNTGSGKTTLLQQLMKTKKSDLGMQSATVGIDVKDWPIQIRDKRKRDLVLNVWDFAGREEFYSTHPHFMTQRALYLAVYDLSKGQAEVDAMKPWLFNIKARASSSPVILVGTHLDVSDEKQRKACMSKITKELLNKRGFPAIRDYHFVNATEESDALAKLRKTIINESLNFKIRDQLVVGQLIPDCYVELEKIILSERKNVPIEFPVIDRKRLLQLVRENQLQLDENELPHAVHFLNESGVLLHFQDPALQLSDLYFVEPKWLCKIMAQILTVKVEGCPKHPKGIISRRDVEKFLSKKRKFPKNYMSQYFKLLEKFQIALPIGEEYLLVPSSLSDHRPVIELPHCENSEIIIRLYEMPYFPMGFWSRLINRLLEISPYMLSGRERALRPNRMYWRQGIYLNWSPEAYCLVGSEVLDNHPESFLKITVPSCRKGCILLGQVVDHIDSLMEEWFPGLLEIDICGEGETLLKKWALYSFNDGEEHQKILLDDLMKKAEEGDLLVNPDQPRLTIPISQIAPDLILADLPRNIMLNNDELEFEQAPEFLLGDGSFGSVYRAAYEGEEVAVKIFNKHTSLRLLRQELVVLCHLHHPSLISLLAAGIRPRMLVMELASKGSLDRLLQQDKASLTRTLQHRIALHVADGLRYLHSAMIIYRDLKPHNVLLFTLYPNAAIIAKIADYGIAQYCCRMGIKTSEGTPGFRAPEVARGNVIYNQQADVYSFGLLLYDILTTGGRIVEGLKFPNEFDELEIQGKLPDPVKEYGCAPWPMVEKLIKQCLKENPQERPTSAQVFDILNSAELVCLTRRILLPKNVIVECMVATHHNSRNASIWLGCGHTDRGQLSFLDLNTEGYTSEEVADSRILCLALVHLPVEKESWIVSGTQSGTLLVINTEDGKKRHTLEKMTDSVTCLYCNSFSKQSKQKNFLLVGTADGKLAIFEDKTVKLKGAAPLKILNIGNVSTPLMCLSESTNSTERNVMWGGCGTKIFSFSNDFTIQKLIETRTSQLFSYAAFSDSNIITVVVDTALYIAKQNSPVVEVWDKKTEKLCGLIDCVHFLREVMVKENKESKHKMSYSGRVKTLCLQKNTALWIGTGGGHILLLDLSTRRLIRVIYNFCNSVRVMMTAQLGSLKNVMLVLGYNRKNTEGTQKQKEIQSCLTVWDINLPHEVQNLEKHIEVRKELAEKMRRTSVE
Assay [15] shares this target. The following applies: at 1 µM.
The subject of assay [16] is Leucine-rich repeat serine/threonine-protein kinase 2 (Homo sapiens), Q5S007 [G2019S]. To be noted: at 0.1 µM.
For assay [17] the test system is unchanged. The following applies: at 1 µM.

Sequence of Leucine-rich repeat serine/threonine-protein kinase 2 (Homo sapiens), Q5S007 [G2019S] (Q5S007 whole entry G2019S): as the sequence (Q5S007 whole entry) above, with G2019S counted along it

Consider `COc1ccc(CNC(=O)c2ccc(-c3cc(-c4nnc(C)o4)ccc3C)cc2)cc1`, for which the inhibition in [1] was 4.48%; in assay [2] it was -0.74%; in assay [3], 7.13%; in assay [4], 2.69%; in [5] it was 2.94%; in [6], 0.94%. The inhibition in assay [7] is -0.29%; in assay [8], 1.06%; in assay [9], 1.01%; in assay [10] it was 1.48%; in [11], -4.44%; in assay [12], 0.85%. Also, the inhibition in assay [13] amounted to 1.98%; in assay [14], 3.51%; in [15], 10.8%; in assay [16], 5.52%; in [17] it was 9.35%.

For the compound `COc1cc(N2CCN(C(C)C)CC2)ccc1Nc1nc(Nc2ccc(F)cc2C(N)=O)c2cc[nH]c2n1`, the inhibition was found to be 2.95% in assay [1]; 0.75% in [2]; 7.33% in [3]; 6.3% in assay [4]; 23.5% in assay [5]; 2.3% in assay [6]. The inhibition in assay [7] is 16.1%; in assay [8], 1.62%; in [9], 13.7%; in [10] it was 0.33%; in assay [11], -2.24%; in assay [12], 0.7%. Besides, the inhibition in assay [13] came out at 1.94%; in assay [14] it was 84.9%; in assay [15] it was 94.8%; in assay [16] it was 85.4%; in [17] it was 62.5%.

With `CS(=O)(=O)CCNCc1coc(-c2ccc3ncnc(Nc4ccc(OCc5ccccc5)cc4)c3c2)c1`, the inhibition in [1] was 2.91%; in assay [2], 4.14%; in [3], 26.2%; in [4], 1.16%; in [5], 2.06%; in assay [6] it was 3.09%. Also, the inhibition came out at 6.31% in [7]; 3.49% in [8]; 3.25% in assay [9]; 2.12% in [10]; 2.03% in assay [11]; 1.8% in assay [12]. Further, the inhibition in [13] stood at 2.23%; in [14], 0.86%; in [15], 5.65%; in [16], 1.72%; in assay [17], 5.71%.

In the case of `O=C(Nc1n[nH]c2cc(-c3ccc(F)cc3)ccc12)C1CC1`, the inhibition in assay [1] worked out at 13.5%; in assay [2] it was 1.98%; in [3] it was 6.64%; in [4] it was 1.71%; in assay [5], 3.64%; in assay [6], 4.3%. The inhibition in assay [7] was 5.73%; in [8] it was 4.48%; in [9], 5.12%; in assay [10] it was 1.6%; in [11], -2.56%; in assay [12] it was 2.26%. Besides, the inhibition was 1.45% in assay [13]; 0.78% in [14]; 5.22% in assay [15]; 3.03% in [16]; 6.98% in assay [17].

As to `CC(C)(CO)CNC(=O)c1ccc2c(c1)/C(=N/Nc1ccc(S(N)(=O)=O)cc1)C(=O)N2`, the inhibition was 5.36% in assay [1]; 1.79% in [2]; 16.9% in assay [3]; -3.15% in assay [4]; 0.33% in assay [5]; 5.62% in [6]. Besides, the inhibition in assay [7] is 43.5%; in assay [8] it was 7.49%; in assay [9] it was 44.1%; in assay [10] it was -0.32%; in assay [11] it was -3.84%; in [12] it was -1.23%. Further, the inhibition in assay [13] was -0.85%; in assay [14], 3.58%; in assay [15], 15%; in assay [16], 6.85%; in assay [17], 37.8%.

Take `CC(C)COC(=O)c1ccc2c(c1)/C(=C/Nc1ccc(S(N)(=O)=O)cc1)C(=O)N2`: the inhibition in assay [1] was 17%; in assay [2] it was 0.49%; in [3] it was 22.1%; in [4] it was -2.35%; in assay [5] it was 1.21%; in assay [6] it was 2.66%. In addition, the inhibition in assay [7] was 32.8%; in [8], 1.68%; in assay [9], 34%; in [10], -3.89%; in assay [11] it was 0.2%; in assay [12], 2.68%. Further, the inhibition turned out to be 0.81% in [13]; 7.28% in assay [14]; 22.7% in assay [15]; 23.3% in assay [16]; 64.1% in assay [17].

`COC(=O)Nc1nc2ccc(S(=O)(=O)c3ccc(NC(=O)Nc4cc(C(F)(F)F)ccc4F)cc3)cc2[nH]1`: the inhibition in assay [1] is 2.45%; in assay [2] it was 1.97%; in assay [3] it was -2.4%; in assay [4], 2.44%; in assay [5], 3.21%; in assay [6], 3.07%. For the same compound, the inhibition in assay [7] is 3.12%; in assay [8], 3.61%; in assay [9] it was 4.39%; in assay [10] it was -1.21%; in assay [11], -2.68%; in assay [12] it was 2.19%. Further, the inhibition in assay [13] worked out at 1.11%; in assay [14], 4.08%; in assay [15], 3.21%; in [16] it was 2.36%; in [17] it was 6.79%.

`CC(=O)Nc1cccc(C#Cc2cncnc2Nc2ccc(OCc3cccc(F)c3)c(Cl)c2)c1`: the inhibition was found to be 0.81% in [1]; 1.2% in assay [2]; 1.7% in [3]; 3.59% in assay [4]; 6.95% in assay [5]; 1.95% in [6]. In addition, the inhibition is 1.44% in [7]; 1.85% in [8]; 2.03% in assay [9]; 2.77% in [10]; 1.55% in assay [11]; -1.12% in [12]. Further, the inhibition was 1.86% in assay [13]; 4.77% in [14]; 7.3% in assay [15]; 3.19% in assay [16]; 8.37% in assay [17].

The term inhibition denotes the change of the read-out against control, counted positive when it falls.

Values taken from ChEMBL document CHEMBL1961873, “Compounds: GSK PKIS; Assays: Nanosyn kinase panel” (2012).
